Bioassay records (PubChem BioAssay)
PLK1 PBD inh = PLK1 (human) polo-box domain binding inhibition | P53350 | Plk1 PBD binding of FITC phosphopeptide, fluorescence polarization | Potency, µM, hits mostly inhibitors | 2.8% of 360,000 active | AID 720504; note: series mostly up to about 57 µM; nearly all actives have a fitted effect of over 65% in size
Target sequence (P53350 whole entry, looked up, the tested form may be a part): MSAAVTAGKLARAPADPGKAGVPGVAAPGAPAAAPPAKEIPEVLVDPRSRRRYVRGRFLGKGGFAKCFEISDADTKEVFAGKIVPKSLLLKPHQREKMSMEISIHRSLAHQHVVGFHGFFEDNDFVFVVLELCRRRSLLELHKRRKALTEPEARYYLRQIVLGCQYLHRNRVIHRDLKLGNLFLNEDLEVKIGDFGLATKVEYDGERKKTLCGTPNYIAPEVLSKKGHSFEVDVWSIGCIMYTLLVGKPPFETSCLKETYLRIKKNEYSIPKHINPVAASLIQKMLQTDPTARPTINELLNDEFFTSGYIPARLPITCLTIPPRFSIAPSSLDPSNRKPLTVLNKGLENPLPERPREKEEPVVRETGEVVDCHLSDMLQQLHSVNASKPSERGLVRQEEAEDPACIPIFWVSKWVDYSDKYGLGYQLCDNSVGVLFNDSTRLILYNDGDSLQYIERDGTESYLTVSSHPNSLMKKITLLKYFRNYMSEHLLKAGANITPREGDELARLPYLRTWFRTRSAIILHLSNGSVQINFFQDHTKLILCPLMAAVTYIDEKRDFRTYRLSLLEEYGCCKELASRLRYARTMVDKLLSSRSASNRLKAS
Sfp inh = blocks B. subtilis Sfp PPTase activity; Potency, µM, usual class: inhibitors; Q9F4F7; 3.5% of 310,000 active; Biochemical Sfp PPTase activity, qHTS;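 note: the enzyme is Sfp with the accession as filed and its product quenches rhodamine fluorescence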
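Compounds were incubated with enzyme (final 15 nM) for 15 min at room temperature before substrate addition started the reaction. Fluorescence at 525 nm excitation, 598 nm emission was recorded immediately and after 30 minutes.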
BAZ2B block = inhibitors of human BAZ2B bromodomain. Q9UIF8. AlphaScreen BAZ2B-H3K14Ac peptide displacement. Potency, µM (doses to about 114 µM), hits mostly inhibitors. 4.4% of 360,000 active. AID 504333; note: nearly all actives have a fitted effect of over 60% in size
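Inhibition is scored as reduced AlphaScreen emission. The BAZ2B/b-H3(5-23)K14Ac complex (50 nM each) in PBS pH 7.4, 0.01% Tween-20 meets compound (up to 110 uM) for 30 min at RT before bead addition.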
JMJD2A Tudor = inhibitors of human JMJD2A Tudor domain. 4.4% of 390,000 active. AID 504339. Potency, µM (series often up to 114 µM), hits mostly inhibitors. O75164. AlphaScreen JMJD2A-Tudor / H3K4me3 peptide binding; note: nearly all actives have a fitted effect of over 50% in size
HP1b binding inh = HP1-beta chromodomain-methylated histone interaction inhibition; 0.56% of 390,000 active; AlphaScreen HP1-beta / biotin-H3K9me3 peptide binding; AID 540317; Potency, µM (doses to about 114 µM), most hits filed as inhibitors; P83916; note: nearly all actives have a fitted effect of over 70% in size
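AlphaScreen: HP1-beta (50 nM) preformed 30 min with biotin-H3(1-18)K9me3 peptide (50 nM) in PBS pH 7.4, 0.01% Tween-20. Compound added for 30 min at RT, then streptavidin donor/nickel chelate acceptor beads (10 ug/mL) for 30 min.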
G9a inh = inhibitors of human histone lysine methyltransferase G9a | Q96KQ7 | G9a H3K9 monomethylation, AlphaScreen, 2 h | Potency, µM (top dose mostly 102 µM), hits mostly inhibitors | 8.8% of 350,000 active | AID 504332; note: nearly all actives have a fitted effect of over 75% in size
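Readings reflect AlphaScreen signal from monomethyl-H3K9 antibody detection. HMT at 20 nM; substrate b-H3K9 500 nM; cofactor SAM 20 uM; 2 h RT reaction; compounds tested as titrations in qHTS with 15 min preincubation.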
Numbers stand for hits; i = inactive; ? = inconclusive; nt = not tested or not shown; ! = not confirmed by another sample; [ ] = dose if it differs, or a comment. Sampled rows, rich in hits. Any-hit rate of the full collection: about 12%. Calls come from the whole dose curve; as a rule, active = well fitted curve in the direction sought with a large enough effect; inconclusive = small, poorly fitted or top-dose-only effect, or another doubt; inactive = no such curve, though single readings can be large; an effect the other way counts as inactive or inconclusive.

SMILES	PLK1 PBD inh	Sfp inh	BAZ2B block	JMJD2A Tudor	HP1b binding inh	G9a inh
O=C1C(=O)N(CCCc2ccccc2)c2ccccc21	i	i	i[0.457 µM]	i	i	nt
Nc1nc(SCc2ccccc2Cl)ns1	30µM	i	i	i	i	?
Cc1cc2c(n1-c1ccc(C(=O)NCc3ccccc3Cl)cc1)CCCC2	nt	nt	i	i	i	i
COc1ccc(NC(=O)CC2C(=O)N(c3cccc(OC)c3)C(=O)N2CCc2cccs2)cc1 (stereo not given)	nt	nt	i	i	i	i
CNc1ccc(Br)cc(C(=O)/C=C/c2ccc3c(c2)OCO3)c1=O	19µM	18µM	40µM	40µM	?	10µM
COc1ccccc1NS(=O)(=O)c1cc([N+](=O)[O-])ccc1N/N=C/c1sc(N2CCOCC2)nc1-c1ccccc1	i	?	?	i	?	40µM
O=C1NC(=O)[C@@H]2C3c4ccccc4C=CN3[C@H](C(=O)c3cccs3)[C@H]12 (stereo not given in full)	nt	79.4µM	i	nt	nt	10µM
CCNC(=S)/N=C(\N)Nc1nc(C)c2cc(C)ccc2n1	i	i	11µM	?	i	?
Cc1nc2cccnc2n1C1CCN(S(=O)(=O)N(C)C)CC1	nt	nt	i	i	i	i
COc1cc(/C=N/Nc2cccc(C)c2)cc(Br)c1O	i	i	45µM	50µM	?	8.9µM
COc1ccccc1N1CCN(C(=O)/C=C/c2ccco2)CC1	i	i	i	i	i	?
N#C/C(=C\c1ccc(Cl)cc1)c1nc2ccccc2[nH]1	nt	nt	i	i	i	i
CCC(=O)NC(C)c1cc(Cl)c2ccccc2c1O (stereo not given)	nt	nt	i	i	i	i[0.501 µM]
Cc1cccc(CNC(=O)c2ccc3c(c2)c(C)c(C)n3Cc2ccccc2)c1	nt	nt	?	i	i	i
CC1CC(C)CN(C(=O)Cn2ncc3c([nH]c4ccccc43)c2=O)C1 (stereo not given)	23.8µM	i	i	25.1µM	i	i
CC(=O)c1ccc(NC(=O)C2CCC(CNS(=O)(=O)c3ccc4c(c3)CCCC(=O)N4)CC2)cc1 (stereo not given)	nt	nt	i	i	i	i
O=C1NC2(CCCCC2)OC12CCCCC2	i	nt	nt	i	i	nt
COc1ccc(Cl)cc1CNCCSc1nnnn1C	nt	nt	i	i	i	i
COc1cc2nc(C)sc2cc1SC	23.8µM	i	i	?	?	i
O=C(CSc1ccccn1)Nc1ccc2ccccc2c1	nt	i	i	nt	nt	i
Oc1ccc2ccccc2c1C=NNc1ccccn1	?	nt	nt	i	i	nt
Cc1ccc(S(=O)(=O)c2nc(-c3ccccc3Cl)oc2N2CCN(C)CC2)cc1	i	nt	nt	50µM	?	nt
COC(=O)C1=C(C)N(Cc2ccccc2)C(=NCc2cccc(Cl)c2)N[C@H]1c1cccc(F)c1	i	56µM	i	i	i	nt
CC(=O)Nc1cccc(C2=CC(c3ccco3)n3ncnc3N2)c1 (stereo not given)	nt	i	nt	nt	nt	?
O=C(CNCc1ccc(Cl)cc1)Nc1ccc2c(c1)OCCO2	i	i	56µM	18µM	?	11µM
SMILES	PLK1 PBD inh	Sfp inh	BAZ2B block	JMJD2A Tudor	HP1b binding inh	G9a inh
O=C(CC1N=C2c3ccccc3N=C(SCc3ccc(Cl)cc3)N2C1=O)NCCc1ccccc1 (stereo not given)	nt	nt	i	79µM	i	i
COc1ccc(CCC(=O)N2CCN(c3ccc(OC)cc3)CC2)cc1	i	i	?	i	i	?
COc1cccc(C(=O)NCCS(=O)(=O)N2CCC3(CC2)OCCO3)c1	i	nt	i	i	i	16µM
Cc1cc(C(=O)N/N=C/c2cc(Cl)cc([N+](=O)[O-])c2O)c2ccccc2n1	i	i	40µM	56µM	?	?
Fc1ccc(N2CCN(C(=S)NCc3ccco3)CC2)cc1	i	i	?	?	i	?
CCN1C(=O)C=CC1=O	nt	nt	nt	nt	nt	1µM!
Cc1ccccc1NCc1ccccc1O	i	?	56µM	?	i	40µM
O=C(NCCc1ccc(Cl)cc1)C1CCC(=O)N1C1CCCC1 (stereo not given)	i	i	i	i	i	44.7µM
C#CCOCCOCCOCCNc1nc(N2CCN(C(=O)CCCCCCCCCCNC(=O)Cn3cc(CCCCCN)nn3)CC2)nc(N2CCN(C(=O)CCCCCCCCCCNC(=O)[C@@H](CCC(=O)O)n3cc(CCCCCN)nn3)CC2)n1	i	nt	i	?	i	i[2.33 µM]
CCCc1nnc(NC(=O)C2CCN(C(=O)c3ccco3)CC2)s1	i	i	i	i	i	i
CCc1ccc2c(c1)C1(C(=O)N2)N2CCCC2C(C(=O)c2ccc3ccccc3c2)C12C(=O)Nc1ccccc12 (stereo not given)	i	i	?	i	i	14µM
CC(C)N(C(=O)CSc1nnc(CN2CCCCCC2=O)n1-c1ccccn1)C(C)C	i	i	i	89.1µM	?	?
O=C(C1=C(O)C(=O)N(CCN2CCOCC2)C1c1ccc(Cl)cc1)c1cc2ccccc2o1 (stereo not given)	i	i	i	i	i	i[0.0925 µM]
C(=C\c1ccccc1)/C=N/Nc1nc2ccccc2[nH]1	i	14.1µM	i	?	i	?
O=C(O)c1cnc(-c2ccccc2)nc1Sc1ccc(Cl)cc1	21.2µM	i	i	i	i	i[12.7 µM]
O=C(Nc1ccc(Br)cc1F)c1ccc2nsnc2c1	5.32µM	i	i	?	i	i
O=C(NCc1ccc(F)cc1)C(c1ccccc1)c1ccccc1	i	i	i	i	i	i
COc1ccccc1NC(=O)C1CCC(CNS(=O)(=O)c2ccc3c(c2)CC(C)N3C(C)=O)CC1 (stereo not given)	nt	nt	i	i	i	i
N#C/C(=C/c1ccc(O)c(O)c1)c1nc2ccccc2[nH]1	i	i	7.9µM	28µM	?	11µM
CCOc1ccc(NCC(=O)N/N=C/C=C/c2ccccc2)cc1	i	i	?	?	i	11µM
Cc1cccc(C(=O)NNC(=O)C(=O)NC(C)(C)C)c1	i	i	?	?	i	28.2µM
CCCCN1CCc2nc(N3CCN(c4ncccn4)CC3)ncc2C1	nt	nt	56µM	79µM	i	18µM
O=C1NC(=O)C(c2cn(-c3ccccc3)nc2-c2ccc(F)cc2)N1 (stereo not given)	5.32µM	i	i	?	i	i[12.7 µM]
Cc1sc(NC(=S)NC(=O)c2ccc(C(C)(C)C)cc2)c(C#N)c1C	?	i	i	i	i	?
COc1ccc(Br)cc1CNC(=O)CCCn1c(=O)c2cccn2c2cccnc21	nt	nt	i	i	i	i
CCOc1ccccc1OCC(=O)Nc1ccc(N2CCOCC2)cc1N1CCOCC1	i	nt	i	?	i	56µM
CC(=O)OC1OCCOC1NC(=S)NCc1ccco1 (stereo not given)	i	22.4µM	i	?	i	nt
O=C1Nc2c(ccc(Cl)c2Cl)C(=O)C1(F)c1ccccc1 (stereo not given)	i	i	i	i	i	45µM
